# Data: PubChem BioAssay
# Several values for one entry are separate records, joined by “and”; a condition that tells them apart may be missing. Identical values can stand only once. Records with an inconclusive call do not appear. For some of these results: Measured potencies and affinities stand elsewhere. Activity calls are given as the source filed them. Unless noted, how the calls were made is not given here.
# Experiments:
# [1] = polyglutamine-triggered caspase-3 activation inhibitors, cell-based (AID 1583); settings: polyglutamine-induced caspase-3 activation, cell assay; stronger effect = higher value;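 tested at 10 µM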
# [2] = suppressors of polyQ aggregation in yeast, 75Q-TubU reporter (AID 1593); settings: Yeast 75Q polyglutamine aggregation reporter
# [3] = rescue of polyQ-huntingtin neuronal dysfunction in worms, whole organism, C. elegans mechanosensory neurons, N-terminal huntingtin (AID 1599); settings: touch response, stronger effect = higher value
# [4] = inhibitors of mitochondrial cytochrome c release, biochemical, purified mitochondria (AID 1603); settings: stronger effect = lower value;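 further: mouse liver mitochondria challenged with calcium chloride; signal normalized to the plate average as 100%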
# [5] = inhibitors of polyQ protein aggregation (AID 1604); settings: polyglutamine-induced protein aggregation inhibition assay; stronger effect = higher value; tested at 2.5 µM
# [6] = enhancers of glutamate uptake in motor neurons, MN-1 cell line (AID 1612); settings: MN-1 motor neuron cells, stronger effect = higher value;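 further: tested at 1 µM final; 0% = mean of DMSO vehicle wells on each plate; positive means more glutamate uptake than control and negative means less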
# [7] = reducers of polyQ inclusions in PC12 cells, cell-based, NGF-treated PC12, GFPQ80 (AID 1614); settings: PC12 NGF-treated GFP-polyQ80 inclusion reduction;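 further: lower means fewer inclusions and 0 means no inclusions at all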
# [8] = suppressors of polyglutamine aggregation in yeast, 75Q-TubH (AID 1616); settings: S. cerevisiae 75Q-TubH polyglutamine aggregation suppression; stronger effect = higher value
# [9] = circadian clock period modulators, cell-based, LOPAC library, luminescence reporter (AID 2774); settings: circadian reporter cells, at 7 µM, actives lie on both sides;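 further: values are relative to mean of DMSO wells on each plate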
# [10] = liver-stage malaria parasite growth inhibition, primary screen, cell-based, HepG2, luciferase luminescence, HepG2 viability (AID 624349; in the data active means parasite load remaining mostly below about 12%, no sharp cut-off; inactive means mostly above about 10%;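 further: 100% = mean of DMSO negative control wells on the same plate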); settings: P. berghei liver stage in HepG2, luciferase luminescence, concentration not given here; parasite load remaining: stronger effect = lower value; viability: measured here: HepG2 viability without parasites
# [11] = system: Hepatitis C virus NS3 helicase; assay: HCV NS3 helicase inhibitors, primary screen, biochemical, fluorescence polarization, LOPAC1280 library (AID 687035; in the data active means inhibition above about 37%); settings: Purified HCV NS3 helicase, Cy5-dT15 ssDNA binding fluorescence polarization; stronger effect = higher value; concentration not given here
# [12] = Cy5 fluorescence quenching or enhancement artefacts, artefact control for HCV NS3 helicase inhibitor project, biochemical, LOPAC1280 (AID 687037); settings: Cy5-DNA-NS3h complex fluorescence interference counterscreen
# [13] = target: 6-phosphogluconate dehydrogenase, decarboxylating (Homo sapiens) (UniProt P52209); assay: 6PGD enzyme inhibitors, primary screen, biochemical, human, recombinant enzyme, NADPH absorbance (AID 1159550;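 active means at least 20% inhibition of 6-phosphogluconate dehydrogenase activity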); settings: recombinant 6PGD, NADPH absorbance 341 nm; at 10 µM; stronger effect = higher value
# 6-phosphogluconate dehydrogenase, decarboxylating (Homo sapiens), sequence (P52209 whole entry, looked up): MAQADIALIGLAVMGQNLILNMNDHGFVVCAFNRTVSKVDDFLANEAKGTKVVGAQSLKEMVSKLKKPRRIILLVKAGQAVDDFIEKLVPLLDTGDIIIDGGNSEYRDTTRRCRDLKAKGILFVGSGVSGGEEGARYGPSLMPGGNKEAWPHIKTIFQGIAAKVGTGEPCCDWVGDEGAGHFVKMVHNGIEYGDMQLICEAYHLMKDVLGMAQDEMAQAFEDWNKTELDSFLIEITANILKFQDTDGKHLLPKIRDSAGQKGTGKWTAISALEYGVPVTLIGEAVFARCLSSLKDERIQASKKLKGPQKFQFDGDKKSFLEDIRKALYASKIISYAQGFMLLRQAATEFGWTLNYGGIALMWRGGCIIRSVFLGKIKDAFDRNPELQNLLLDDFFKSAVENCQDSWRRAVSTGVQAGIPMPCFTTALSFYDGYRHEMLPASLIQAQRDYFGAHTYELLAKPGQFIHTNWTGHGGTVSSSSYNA
# [14] = system: Aerobactin synthetase IucA (Klebsiella pneumoniae hvKP1); assay: Biochemical IucA enzyme inhibition primary screen of the Spectrum library (AID 1346200); settings: malachite green pyrophosphate, A620, at 8 µM, stronger effect = lower value;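 further: 100% = wells without compound and 0% = wells lacking enzyme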
# [15] = system: Aerobactin synthetase IucA (Klebsiella pneumoniae, hypervirulent); assay: IucA enzyme inhibition, biochemical, LOPAC library, absorbance readout (AID 1346212); settings: IucA enzyme assay, absorbance (OD) readout; stronger effect = lower value;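 tested at 8 µM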;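 further: 100% = no compound wells and 0% = no enzyme wells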
# [16] = sensitizers of A549 cells to miR-34 induction, primary screen, imaging, A549 dox-inducible miR-34, nuclei and caspase counts (AID 1347080;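 active means compounds whose cell count with miR-34 switched on is under 0.7 times the count with it off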); settings: A549 miR-34 inducible, Hoechst nuclei count, 48 h
# [17] = phospholipid biosynthesis inhibitors in animal cells, primary screen, cell-based, LOPAC library, screen 4 (AID 1347384); settings: phospholipid biosynthesis inhibition screen, at 10 µM
# [18] = target: Mitogen-activated protein kinase 7 (Homo sapiens) (UniProt Q13164); assay: ERK5 transactivation activators in reporter cells, primary screen, cell-based, HTS (AID 1508626;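 active means luciferase signal above three times the same-plate solvent-only control wells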;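 further: luciferase driven by Gal4-ERK5 fusion binding five Gal4 sites before minimal TATA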); settings: HeLa Gal4-ERK5 transactivation, 18 h, at 5 µM, stronger effect = higher value
# Mitogen-activated protein kinase 7 (Homo sapiens), sequence (Q13164 whole entry, looked up, the tested form may be a part): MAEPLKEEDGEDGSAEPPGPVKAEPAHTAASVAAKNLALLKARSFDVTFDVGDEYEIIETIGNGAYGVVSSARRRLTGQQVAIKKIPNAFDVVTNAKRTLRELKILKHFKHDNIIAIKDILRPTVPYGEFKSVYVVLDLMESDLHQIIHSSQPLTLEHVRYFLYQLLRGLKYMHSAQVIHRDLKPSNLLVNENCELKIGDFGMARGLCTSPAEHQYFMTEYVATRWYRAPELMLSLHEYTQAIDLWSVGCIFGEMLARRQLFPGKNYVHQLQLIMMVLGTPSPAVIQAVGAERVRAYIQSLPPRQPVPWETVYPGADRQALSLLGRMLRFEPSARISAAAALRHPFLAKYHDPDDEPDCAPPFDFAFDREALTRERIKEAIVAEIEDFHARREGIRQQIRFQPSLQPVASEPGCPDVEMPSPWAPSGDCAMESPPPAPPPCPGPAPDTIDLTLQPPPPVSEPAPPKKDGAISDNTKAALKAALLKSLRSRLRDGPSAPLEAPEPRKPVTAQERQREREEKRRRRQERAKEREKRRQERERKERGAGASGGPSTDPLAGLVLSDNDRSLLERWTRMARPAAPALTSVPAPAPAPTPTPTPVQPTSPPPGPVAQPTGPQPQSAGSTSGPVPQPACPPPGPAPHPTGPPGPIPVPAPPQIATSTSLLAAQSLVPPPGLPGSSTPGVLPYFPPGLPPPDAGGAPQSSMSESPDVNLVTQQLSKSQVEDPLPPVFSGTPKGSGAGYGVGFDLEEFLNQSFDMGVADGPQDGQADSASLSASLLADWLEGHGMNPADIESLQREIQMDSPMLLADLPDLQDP
# [19] = viability rescue of complex I mutant cybrids, primary screen, cell-based, galactose medium, ATP luminescence (AID 1645843;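 active means z-score of at least 1.8 in each of two replicates, scored against plate mean and spread of sample wells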;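 further: positive z means more ATP and so rescue of galactose-driven cybrid death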); settings: complex I mutant cybrid cells, 72 h, stronger effect = higher value
# [20] = differential killing of epithelial or mesenchymal cells, primary screen, imaging, PC-3E GFP, TEM4-18 mCherry, co-culture (AID 1345086;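 active means compounds killing one labelled cell type while sparing the other, by normalised counts and ratio limits, not self-fluorescent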;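 on all read-outs here: cells exposed to compound for 72 h before imaging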;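 on red/green cell ratio (normalised): normalised mesenchymal count divided by normalised epithelial count so high means epithelial killing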); settings: imaging cell counts, at 1 µM; for red/green cell ratio (normalised): actives lie on both sides
# [21] = system: Aerobactin synthetase IucA (Klebsiella pneumoniae); assay: IucA aerobactin synthetase inhibitors, biochemical, Tocris library, absorbance (AID 1345561); settings: purified IucA enzyme assay, absorbance (OD) read-out; stronger effect = lower value;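 tested at 8 µM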;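 further: 100% = enzyme without compound and 0% = no enzyme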
# [22] = target: ATP-dependent translocase ABCB1 (Homo sapiens) (UniProt P08183); assay: MDR1 (ABCB1) efflux transporter inhibition, cell-based (AID 377; in the data active means fluorescence slope change above about 50%); settings: MDR1-expressing cells, fluorescent substrate accumulation slope; stronger effect = higher value; concentration not given here
# ATP-dependent translocase ABCB1 (Homo sapiens), sequence (P08183 whole entry, looked up): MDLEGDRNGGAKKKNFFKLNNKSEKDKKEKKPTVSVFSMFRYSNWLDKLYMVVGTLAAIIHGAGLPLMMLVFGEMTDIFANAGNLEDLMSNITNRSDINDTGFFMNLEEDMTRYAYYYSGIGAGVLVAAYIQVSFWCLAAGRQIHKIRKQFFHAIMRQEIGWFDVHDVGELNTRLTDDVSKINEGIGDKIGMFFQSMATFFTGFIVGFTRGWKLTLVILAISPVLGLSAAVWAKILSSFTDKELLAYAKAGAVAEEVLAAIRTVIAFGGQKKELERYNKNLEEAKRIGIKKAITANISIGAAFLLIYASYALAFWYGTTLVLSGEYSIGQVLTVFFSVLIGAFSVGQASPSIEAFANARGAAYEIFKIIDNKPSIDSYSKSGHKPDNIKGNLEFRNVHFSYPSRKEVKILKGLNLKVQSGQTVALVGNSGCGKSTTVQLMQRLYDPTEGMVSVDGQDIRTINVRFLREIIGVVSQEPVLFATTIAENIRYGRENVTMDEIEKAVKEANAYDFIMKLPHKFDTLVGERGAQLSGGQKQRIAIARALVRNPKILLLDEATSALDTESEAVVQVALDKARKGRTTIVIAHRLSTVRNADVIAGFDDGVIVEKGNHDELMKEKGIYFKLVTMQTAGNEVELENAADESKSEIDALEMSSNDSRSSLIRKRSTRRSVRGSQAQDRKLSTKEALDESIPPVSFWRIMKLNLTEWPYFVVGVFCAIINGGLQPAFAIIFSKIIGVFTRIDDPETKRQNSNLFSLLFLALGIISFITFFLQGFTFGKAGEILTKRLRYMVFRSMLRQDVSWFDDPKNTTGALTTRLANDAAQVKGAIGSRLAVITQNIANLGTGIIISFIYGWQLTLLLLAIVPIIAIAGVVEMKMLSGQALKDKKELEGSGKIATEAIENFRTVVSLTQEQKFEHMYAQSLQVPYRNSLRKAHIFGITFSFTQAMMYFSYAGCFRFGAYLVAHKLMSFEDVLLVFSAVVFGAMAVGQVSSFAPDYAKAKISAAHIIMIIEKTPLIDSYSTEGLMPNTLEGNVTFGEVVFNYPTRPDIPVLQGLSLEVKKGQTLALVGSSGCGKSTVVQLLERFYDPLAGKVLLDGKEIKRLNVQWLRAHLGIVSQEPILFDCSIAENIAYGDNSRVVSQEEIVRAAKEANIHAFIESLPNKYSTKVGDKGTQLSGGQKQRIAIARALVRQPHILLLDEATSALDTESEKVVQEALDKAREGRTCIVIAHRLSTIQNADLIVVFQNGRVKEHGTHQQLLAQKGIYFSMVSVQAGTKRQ
# [23] = hESC survival regulators, cell-based (AID 493140); settings: human embryonic stem cell survival screen; stronger effect = higher value;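 further: cells exposed to compounds for four days before counting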
# [24] = target: NAD(+) hydrolase SARM1 (Homo sapiens) (UniProt Q6SZW1); assay: SARM1 TIR NADase inhibitors, cell lysate, NAD-Glo luminescence (AID 1508614;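 active means compound whose remaining NAD level is above about 45 nM, limit read from the data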); settings: SAM-TIR HEK293T lysate NADase, at 1 µM, stronger effect = higher value
# NAD(+) hydrolase SARM1 (Homo sapiens), sequence (Q6SZW1 whole entry, looked up): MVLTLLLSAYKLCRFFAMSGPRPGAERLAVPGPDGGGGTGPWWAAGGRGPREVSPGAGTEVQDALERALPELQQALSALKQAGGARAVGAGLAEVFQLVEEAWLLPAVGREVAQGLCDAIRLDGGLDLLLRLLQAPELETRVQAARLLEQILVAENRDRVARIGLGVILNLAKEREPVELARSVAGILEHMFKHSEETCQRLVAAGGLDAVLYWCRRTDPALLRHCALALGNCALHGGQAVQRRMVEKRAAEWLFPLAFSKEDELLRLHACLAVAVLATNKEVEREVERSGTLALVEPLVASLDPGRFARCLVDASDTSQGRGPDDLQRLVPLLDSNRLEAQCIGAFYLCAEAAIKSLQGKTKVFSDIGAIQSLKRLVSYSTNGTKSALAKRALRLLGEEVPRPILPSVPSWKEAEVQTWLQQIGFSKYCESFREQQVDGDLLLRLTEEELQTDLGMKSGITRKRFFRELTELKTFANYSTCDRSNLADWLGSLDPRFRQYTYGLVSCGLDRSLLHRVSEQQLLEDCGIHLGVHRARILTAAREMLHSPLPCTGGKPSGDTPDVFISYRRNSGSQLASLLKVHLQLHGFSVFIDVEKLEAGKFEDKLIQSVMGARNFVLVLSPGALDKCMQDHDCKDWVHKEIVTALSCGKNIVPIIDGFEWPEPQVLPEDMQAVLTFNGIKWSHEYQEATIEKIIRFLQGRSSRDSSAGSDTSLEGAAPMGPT
# [25] = measured here: relative caspase fold change +Dox/-Dox
# [26] = measured here: total cells with miR-34 induction, stronger effect = lower value
# [27] = measured here: total cells without miR-34 induction
# [28] = measured here: epithelial PC-3E GFP cell survival
# [29] = measured here: mesenchymal TEM4-18 mCherry cell survival
smiles,measurement,setting,value
NC(=NCCC[C@H](N)C(=O)O)N[N+](=O)[O-],inhibition,[1],-12.4% and -12.2%
same,score,[2],0.79 and 1.25
same,rescue above control,[3],-0.39 and 5.97
same,cytochrome c release ratio,[4],0.94 and 0.84
same,inhibition of aggregation,[5],34.7% and 12.9%
same,glutamate uptake change,[6],19.3% and -1.48%
same,inclusion score,[7],2
same,aggregation suppression score,[8],1.04 and 1.38
same,period change,[9],0.04 h (inactive)
same,parasite load remaining,[10],100% (inactive)
same,viability,[10],68.5%
same,inhibition,[11],-2% (inactive)
same,fluorescence ratio (interference),[12],1 (inactive)
same,inhibition,[13],3.83% (inactive)
same,activity remaining,[14],121% (inactive)
same,remaining activity,[15],115% (inactive)
same,fold change,[16]; stronger effect = lower value,1.02 (inactive)
same,fold change,[16]; [25],0.79
same,cell count,[16]; [26],10000
same,cell count,[16]; [27],9830
same,outcome,[17],inactive
same,luciferase signal,[18],44 AU (inactive)
same,z-score,[19],0.525 (inactive)
C=CCc1ccc2c(c1)OCO2,inhibition,[1],-35.5%
same,score,[2],0.7
same,rescue above control,[3],-4.01
same,cytochrome c release ratio,[4],0.78
same,inhibition of aggregation,[5],27.9%
same,glutamate uptake change,[6],1.11%
same,aggregation suppression score,[8],0.706
same,parasite load remaining,[10],147% (inactive)
same,viability,[10],87.4%
same,inhibition,[13],7.49% (inactive)
same,red/green cell ratio (normalised),[20],0.79 (inactive)
same,normalised cell number,[20]; [28],1.31
same,normalised cell number,[20]; [29],1.03
same,activity remaining,[14],124% (inactive)
same,luciferase signal,[18],40 AU (inactive)
O=C(O)CF,inhibition,[13],10.5% (inactive)
same,red/green cell ratio (normalised),"[20]; counts scaled to control wells, 1 = unselective",0.92 (inactive)
same,normalised cell number,[20]; [28],1.09
same,normalised cell number,[20]; [29],1
same,luciferase signal,[18],80 AU (inactive)
c1ccc(N=Nc2ccccc2)cc1,inhibition,[1],-11.7%
same,score,[2],0.28
same,rescue above control,[3],6.73
same,cytochrome c release ratio,[4],0.73
same,inhibition of aggregation,[5],88.8%
same,glutamate uptake change,[6],-16%
same,aggregation suppression score,[8],0.313
same,parasite load remaining,[10],103% (inactive)
same,viability,[10],66.9%
same,inhibition,[13],14.4% (inactive)
same,red/green cell ratio (normalised),[20],0.85 (inactive)
same,normalised cell number,[20]; [28],1.3
same,normalised cell number,[20]; [29],1.1
same,activity remaining,[14],103% (inactive)
same,luciferase signal,[18],40 AU (inactive)
N#C/C(=C\c1ccc(O)cc1)C(=O)O,inhibition,[1],-8.72%
same,score,[2],1.56
same,rescue above control,[3],-7.23
same,cytochrome c release ratio,[4],0.76
same,inhibition of aggregation,[5],-4.76%
same,glutamate uptake change,[6],12%
same,inclusion score,[7],2
same,aggregation suppression score,[8],1.17
same,inhibition,[13],0.31% (inactive)
same,red/green cell ratio (normalised),[20],0.79 (inactive)
same,normalised cell number,[20]; [28],1.25
same,normalised cell number,[20]; [29],0.99
same,luciferase signal,[18],144 AU (inactive)
CC1C[C@H]2CC(=O)[C@H]3CCCN4CCC[C@H]2[C@]34C1 (stereo partly drawn),inhibition,[13],-1.6% (inactive)
same,activity remaining,[14],91.3% (inactive)
O=[N+]([O-])c1cc(O)c(O)c([N+](=O)[O-])c1,inhibition,[1],-6.91%
same,score,[2],1.27
same,rescue above control,[3],-7.14
same,cytochrome c release ratio,[4],0.96
same,inhibition of aggregation,[5],80.3%
same,glutamate uptake change,[6],-10%
same,inclusion score,[7],2
same,aggregation suppression score,[8],1.02
same,period change,[9],0.035 h (inactive)
same,inhibition,[11],1% (inactive)
same,fluorescence ratio (interference),[12],1 (inactive)
same,inhibition,[13],-7.64% (inactive)
same,remaining activity,[21],95.2% (inactive)
same,activity remaining,[14],110% (inactive)
same,remaining activity,[15],97% (inactive)
same,fold change,[16]; stronger effect = lower value,1.02 (inactive) and 0.929 (inactive)
same,fold change,[16]; [25],1.32 and 0.849
same,cell count,[16]; [26],9880 and 8690
same,cell count,[16]; [27],9680 and 9350
same,outcome,[17],inactive
same,z-score,[19],0.815 (inactive) and 1.17 (inactive)
c1ccc2c(c1)[nH]c1cnccc12,fluorescence slope change,[22],73% (active)
same,inhibition,[13],1.67% (inactive)
same,red/green cell ratio (normalised),[20],1 (inactive)
same,normalised cell number,[20]; [28],0.91
same,normalised cell number,[20]; [29],0.91
same,activity remaining,[14],105% (inactive)
same,luciferase signal,[18],44 AU (inactive)
C=C1C2CC[C@@]3(C)[C@H](c4ccoc4)OC(=O)C[C@]13O[C@H]1CC(=O)C(C)(C)[C@H](C(OC(C)=O)C(=O)OC)[C@@]21C (stereo partly drawn),inhibition,[13],6.78% (inactive)
same,activity remaining,[14],88.1% (inactive)
COC1=CC23CCCN2CCc2cc4c(cc2C3C1O)OCO4 (stereo not drawn),inhibition,[13],-9.46% (inactive)
same,activity remaining,[14],108% (inactive)
C/C=C(/C)C(=O)O[C@H]1CC[C@@]2(C)[C@@H]3CC[C@H]4[C@]5(O)C[C@H](O)[C@@]6(O)[C@@H](CN7C[C@@H](C)CC[C@H]7[C@@]6(C)O)[C@]5(O)C[C@@]42O[C@]13O,inhibition,[1],-10.4%
same,score,[2],1.23
same,rescue above control,[3],6.62
same,cytochrome c release ratio,[4],0.66
same,inhibition of aggregation,[5],73.8%
same,glutamate uptake change,[6],7.49%
same,inclusion score,[7],2
same,aggregation suppression score,[8],1.05
same,inhibition,[13],-10.1% (inactive)
same,red/green cell ratio (normalised),[20],0.76 (inactive)
same,normalised cell number,[20]; [28],1.31
same,normalised cell number,[20]; [29],1
same,activity remaining,[14],98.9% (inactive)
same,luciferase signal,[18],96 AU (inactive) and 56 AU (inactive)
COc1cc2c(cc1OC)[C@@H]1C(=O)c3ccc(O)c(CC=C(C)C)c3O[C@@H]1CO2,inhibition,[13],-10.7% (inactive)
same,activity remaining,[14],103% (inactive)
C=C(C)[C@@H]1[C@H]2OC(=O)[C@@H]1[C@]1(O)C[C@H]3O[C@]34C(=O)O[C@H]2[C@]14C,inhibition,[1],-31.3%
same,score,[2],1.33
same,rescue above control,[3],6.9
same,cytochrome c release ratio,[4],0.8
same,inhibition of aggregation,[5],48.7%
same,glutamate uptake change,[6],1.09%
same,inclusion score,[7],2
same,aggregation suppression score,[8],1.46
same,inhibition,[13],2.77% (inactive)
same,red/green cell ratio (normalised),[20],1.08 (inactive)
same,normalised cell number,[20]; [28],0.99
same,normalised cell number,[20]; [29],1.06
same,luciferase signal,[18],76 AU (inactive)
COc1ccc2c(c1OC)C(=O)O[C@@H]2[C@H]1c2cc3c(cc2CCN1C)OCO3,fluorescence slope change,[22],159% (active)
same,survival,[23],7.17 (inactive)
same,parasite load remaining,[10],124% (inactive) and 81.5% (inactive) and 40.1% (inactive)
same,viability,[10],101% and 75.4% and 98.1%
same,inhibition,[13],6.9% (inactive)
same,red/green cell ratio (normalised),[20],1.06 (inactive)
same,normalised cell number,[20]; [28],1.07
same,normalised cell number,[20]; [29],1.13
same,fold change,[16]; stronger effect = lower value,0.884 (inactive)
same,fold change,"[16]; stronger effect = lower value, cell number ratio, induced over uninduced",0.838 (inactive)
same,fold change,[16]; [25],1.51 and 2.25
same,cell count,[16]; [26],8490 and 11200
same,cell count,[16]; [27],10100 and 12700
same,remaining NAD,[24],10 nM (inactive)
same,luciferase signal,[18],84 AU (inactive)
COc1cc2c(c(OC)c1OC)-c1ccc(O)c(=O)cc1[C@@H](NC(C)=O)CC2,inhibition,[13],7.64% (inactive)
same,activity remaining,[14],120% (inactive)
CCCCOC(=O)c1ccccc1C(=O)OCCCC,parasite load remaining,[10],68.9% (inactive)
same,viability,[10],91.7%
same,inhibition,[13],4.37% (inactive)
same,red/green cell ratio (normalised),[20],1.22 (inactive)
same,normalised cell number,[20]; [28],0.78
same,normalised cell number,[20]; [29],0.95
same,fold change,[16]; stronger effect = lower value,0.891 (inactive)
same,fold change,[16]; [25],1.43
same,cell count,[16]; [26],10600
same,cell count,[16]; [27],11900
same,remaining NAD,[24],10 nM (inactive)
same,luciferase signal,[18],76 AU (inactive)
